Measurements published in PubChem BioAssay AID720700 (The Scripps Research Institute Molecular Screening Center, 2013).
In all, about 370,000 compounds went through this assay and about 3,100 (0.84%) were called active. Rule as the data show it: active = inhibition above about 9.5%; inactive = the rest. The list comes from a sample in which actives are over-represented; it also holds similar structures and randomly drawn compounds.

molecular target: 1-phosphatidylinositol 4,5-bisphosphate phosphodiesterase gamma-1 (Homo sapiens) (UniProt P19174); assay: PLC-gamma1 enzyme inhibitors, primary screen, biochemical, fluorescence, purified enzyme (AID 720700); conditions: purified PLC-gamma1, fluorogenic substrate, at 12.2 µM, active compounds read high
Sequence (P19174 whole entry, looked up): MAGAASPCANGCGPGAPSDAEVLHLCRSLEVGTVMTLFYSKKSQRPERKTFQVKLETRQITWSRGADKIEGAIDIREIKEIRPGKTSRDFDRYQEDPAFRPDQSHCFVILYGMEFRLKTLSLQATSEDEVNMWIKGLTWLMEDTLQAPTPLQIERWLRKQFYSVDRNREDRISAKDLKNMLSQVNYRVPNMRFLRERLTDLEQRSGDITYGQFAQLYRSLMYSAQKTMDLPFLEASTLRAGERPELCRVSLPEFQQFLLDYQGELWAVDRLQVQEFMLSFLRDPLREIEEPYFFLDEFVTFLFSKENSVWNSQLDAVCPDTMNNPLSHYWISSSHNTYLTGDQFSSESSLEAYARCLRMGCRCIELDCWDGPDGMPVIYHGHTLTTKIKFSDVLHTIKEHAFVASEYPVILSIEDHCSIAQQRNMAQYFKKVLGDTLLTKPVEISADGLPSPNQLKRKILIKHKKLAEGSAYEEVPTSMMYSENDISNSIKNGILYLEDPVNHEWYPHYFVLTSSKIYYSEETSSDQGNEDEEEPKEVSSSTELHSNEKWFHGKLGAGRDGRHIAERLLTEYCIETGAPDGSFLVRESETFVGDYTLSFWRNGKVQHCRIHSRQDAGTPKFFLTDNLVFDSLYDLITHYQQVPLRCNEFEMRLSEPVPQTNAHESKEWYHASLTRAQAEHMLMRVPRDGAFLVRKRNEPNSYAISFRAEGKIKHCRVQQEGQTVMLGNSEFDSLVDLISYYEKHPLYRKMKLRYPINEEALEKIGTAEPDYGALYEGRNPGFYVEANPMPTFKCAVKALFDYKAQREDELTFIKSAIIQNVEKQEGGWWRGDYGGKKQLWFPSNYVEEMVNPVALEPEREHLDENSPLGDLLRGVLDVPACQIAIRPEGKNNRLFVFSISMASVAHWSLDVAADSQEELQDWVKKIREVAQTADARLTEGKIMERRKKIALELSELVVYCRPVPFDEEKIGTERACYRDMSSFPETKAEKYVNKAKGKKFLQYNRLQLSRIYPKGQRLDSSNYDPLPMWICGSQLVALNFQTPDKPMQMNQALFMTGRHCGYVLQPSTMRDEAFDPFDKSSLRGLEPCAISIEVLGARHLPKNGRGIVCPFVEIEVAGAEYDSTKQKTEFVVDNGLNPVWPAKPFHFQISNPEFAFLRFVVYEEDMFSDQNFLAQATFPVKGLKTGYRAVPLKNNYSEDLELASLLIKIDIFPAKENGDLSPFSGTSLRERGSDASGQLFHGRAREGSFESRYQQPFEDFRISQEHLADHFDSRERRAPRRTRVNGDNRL

Row | Compound | inhibition
1 | Cc1cccc([C@@H]2[C@@H]3C(=O)N(Cc4ccccc4)C(=O)[C@@H]3[C@]3(Cc4ccc(Cl)cc4)C(=O)N(c4cccc(Cl)c4)C(=O)N23)c1 | 11.3% (active)
2 | C=CC1=C(C(=O)O)N2C(=O)[C@@H](NC(=O)/C(=N\OCC(=O)O)c3csc(N)n3)[C@H]2SC1 | 23.4% (active)
3 | CCOc1ccc(S(=O)(=O)NCCC(=O)NCC2CCCO2)cc1 (stereo unspecified) | 2.41% (inactive)
4 | O=C1C(=O)N(Cc2ccc(-c3ccsc3)cc2)c2ccc(OC(F)(F)F)cc21 | -5.5% (inactive)
5 | CC(C)C(C#CC1CC1)N(Cc1ccc2c(c1)OCO2)C(N)=NC(=O)/C=C/c1cccc(C(F)(F)F)c1 (stereo unspecified) | 0.02% (inactive)
6 | C=CCN1C(=O)[C@@H](CC(=O)NCCCOCCCC)[C@]2(C(=O)OCC)CCCCC/C=C/12 | -1.4% (inactive)
7 | Cc1cccc(NC(=O)c2ccc(COc3ccccc3[N+](=O)[O-])o2)n1 | -0.91% (inactive)
8 | Cc1ccc(C(=O)N(Cc2ccccn2)CC2CCCO2)cc1 (stereo unspecified) | 0.65% (inactive)
9 | O=c1c2ccccc2c(-c2ccccc2)nn1-c1ccccn1 | 2.78% (inactive)
10 | Cc1c[nH]c2cccc(-c3ccc(Cl)cc3)c12 | -12% (inactive)
11 | Cc1ccc(C(=O)N2CCN(C(=O)N3CCOCC3)CC2)cc1 | 10.4% (active)
12 | O=C(CSc1ccccc1)Nc1cccc(S(=O)(=O)N2CCCCC2)c1 | 5.78% (inactive)
13 | Cc1cc(C)n(S(=O)(=O)c2cccc([N+](=O)[O-])c2)n1 | 0.37% (inactive)
14 | O=C(/C=C/c1c(F)cccc1Cl)Nc1nn[nH]n1 | 12.5% (active)
15 | CC(C)CCSc1ncnc2c1oc1nc3c(cc12)COC(C)(C)C3 | 10.6% (active)
16 | Oc1ccc(/C=C/c2c(F)cccc2F)c2cccnc12 | -12.7% (inactive)
17 | COc1ccccc1C(=O)N/C(=C/c1ccc2c(c1)OCO2)C(=O)Nc1cccc(C(=O)O)c1 | -3.19% (inactive)
18 | Cc1[nH]c(C)c(S(=O)(=O)N2CCN(c3cccc(C(F)(F)F)c3)CC2)c1C(=O)N1CCCC1 | 0.67% (inactive)
19 | COc1ccc(C(N)c2csc(NC(=O)Nc3cccc(C(F)(F)F)c3)n2)cc1 (stereo unspecified) | 14.7% (active)

Row | Compound | inhibition
20 | COC(=O)C1CN(CCc2ccccc2)CCS(=O)(=O)N1Cc1cccc(Cl)c1 (stereo unspecified) | 0.86% (inactive)
21 | COCCNc1nc(N)c([N+](=O)[O-])c(N2CCCCCC2)n1 | 7.3% (inactive)
22 | CCN(CC)C(=O)CC[C@@H]1CC[C@]2(CCCN(S(=O)(=O)C3CCCCC3)C2)O1 | -1.56% (inactive)
23 | Cc1ccc(-c2csc(N(Cc3ccco3)C(=O)c3cccs3)n2)cc1 | 0.51% (inactive)
24 | Cc1ccc(C2CC(c3cccc(NS(C)(=O)=O)c3)=NN2S(C)(=O)=O)cc1 (stereo unspecified) | 2.31% (inactive)
25 | O=S(=O)(Nc1ccc(Oc2ncccn2)c(Cl)c1)c1ccc(F)cc1 | 9.74% (active)
26 | C=CCN(Cc1ccc2c(c1)OCO2)C(C#CC1CC1)C(C)(C)C (stereo unspecified) | -0.25% (inactive)
27 | CCCCn1c(SCC(=O)N2CCCC2=O)nc2cc(S(N)(=O)=O)ccc21 | 9.56% (active)
28 | NC(c1csc(NC(=O)Nc2cccc(C(F)(F)F)c2)n1)C1CCCCC1 (stereo unspecified) | 6.49% (inactive)
29 | O=C(CN1CCOCC1)Nc1c(Cl)cc(Cl)cc1Cl | 0.95% (inactive)
30 | CCOc1ccc(Oc2c(Cl)cnn(-c3ccc(C)cc3)c2=O)cc1 | -4.67% (inactive)
31 | O=C(CCCCCN1C(=O)C2C3C=CC(C3)C2C1=O)Nc1ccccn1 (stereo unspecified) | 1.47% (inactive)
32 | CC(=O)c1c(C)[nH]c(C(=O)OCC(=O)Nc2sc3c(c2C#N)CCCC3)c1C | -7.9% (inactive)
33 | N#Cc1ccc(OC[C@@H](O)CN2CCC(C(O)(c3ccccc3)c3ccccc3)CC2)c(F)c1 | 0.67% (inactive)
34 | Cc1ccc(CN2CCCCC(NC(=O)C3CCCCC3)C2=O)cc1 (stereo unspecified) | 7.08% (inactive)
35 | Cc1cc(C)n2ncc(C(=O)Nc3ccc4c(c3)OCCO4)c2n1 | -0.99% (inactive)
36 | CCOc1ccc(-n2c(SCC(=O)Nc3cc(C)c(NC(=O)c4ccccc4)cc3OC)nnc2-c2cccs2)cc1 | -10.9% (inactive)
37 | COc1ccc(CCNC(=O)COC(=O)Cc2cccc(F)c2)cc1 | -3.08% (inactive)
38 | CCCCC(=O)N[C@@H]1CC[C@@]23CCCN2C(=O)CCC[C@H]3[C@H]1C | 0.85% (inactive)

Row | Compound | inhibition
39 | Cc1ccc(-c2cn(S(=O)(=O)c3cccc([N+](=O)[O-])c3)nc2N)cc1 | 11.4% (active)
40 | CC(=O)c1ccc(N2CCN(CC(=O)Nc3ccccc3N3CCOCC3)CC2)cc1 | -2.41% (inactive)
41 | CC(=O)c1cccc(OCC(=O)OCC(=O)Nc2cc(S(=O)(=O)N3CCCCC3)ccc2C)c1 | 1.9% (inactive)
42 | CC(C)C(NC(=O)C1CCC(C(C)(C)C)CC1)C(=O)NCCCN1CCCCC1 (stereo unspecified) | 10.2% (active)
43 | CCOC(=O)C1CCN(C(=O)c2cccc(S(=O)(=O)N(CC)c3ccccc3)c2)CC1 | 1.63% (inactive)
44 | COc1ccc(-n2ncc3c2CC(C)(C)CC3NC(=O)CCc2c(C)nn(C)c2C)cc1 (stereo unspecified) | 2.97% (inactive)
45 | COc1ccc(C(=O)CC(=O)c2ccc(C)cc2)c(O)c1 | -16% (inactive)
46 | COc1ccc(NC(=O)COC(=O)CNC(=O)C2CCCCC2)cc1 | 0.1% (inactive)
47 | FC(F)(F)c1cccc(NC(=S)OC2CCC23CCC(c2ccccc2)CC3)c1 (stereo unspecified) | -0.1% (inactive)
48 | CC(=O)OCCN1CCCC12CCC(c1ccccc1)CC2 (stereo unspecified) | -1.82% (inactive)
49 | O=S(=O)(Nc1ncccn1)c1ccc(NS(=O)(=O)c2cccc(Cl)c2Cl)cc1 | 4.05% (inactive)
50 | CCC(C)(C)c1ccc(Oc2ccc(NC(=O)COC(=O)C3=COCCO3)cc2)cc1 | 10.1% (active)
51 | CC(C)CNS(=O)(=O)CC1NCCc2ccccc21 (stereo unspecified) | 1.24% (inactive)
52 | O=C(Nc1cc(F)cc(F)c1)OC1CCC12CCC(c1ccccc1)CC2 (stereo unspecified) | 0% (inactive)
53 | Clc1ccc(-n2c(COc3ccccc3)nnc2SCc2nc3ccccc3[nH]2)cc1 | -0.91% (inactive)
54 | COc1ccc2c(c1)CN1CN(CCc3ccccc3)S(=O)(=O)CC21 (stereo unspecified) | -10.3% (inactive)
55 | C=CC[C@@H](CC(=O)NCCO)C(=O)N[C@H](C)COC(=O)[C@@H](CC=C)CC(=O)OC(C)(C)C | 9.97% (active)
56 | CCOc1ccc(CCNC(=O)COC(=O)c2c(OC)cccc2OC)cc1OCC | 6.67% (inactive)
